Data taken from PubChem BioAssay (NCI).
The panel holds about 83,000 compounds, 20% with a hit somewhere; the sample as a whole holds those more often.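 In brief: 96-well plates, 48 h treatment, single concentration, percent growth endpoint.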 Values without a mark were called inactive. Calls of active or inactive are those of the source. Rule for the calls: active = growth percent below 10; inactive = the rest.

Experiments:
Test in all cases: NCI-60 one-dose screen, 48 h (100 = growth as untreated, 0 = no growth, -100 = all killed)
T-47D breast = details: 10 µM
BT-549 breast = details: 10 µM unless noted
MDA-MB-435 melanoma = details: 10 µM unless noted
SW-620 colon = details: 10 µM unless noted
HCT-116 colon = details: 10 µM unless noted
HCC-2998 colon = details: 10 µM unless noted
KM12 colon = details: 10 µM unless noted
MCF7 breast = details: 10 µM unless noted

Compound	growth (T-47D breast)	growth (BT-549 breast)	growth (MDA-MB-435 melanoma)	growth (SW-620 colon)	growth (HCT-116 colon)	growth (HCC-2998 colon)	growth (KM12 colon)	growth (MCF7 breast)
COc1ccc(/C=C2\CN(Cc3cn(CCCNc4ccnc5cc(Cl)ccc45)nn3)C/C(=C\c3ccc(OC)cc3)C2=O)cc1	102%	44.3%	60.2%	46.4%	44.5%	95.1%	45.4%	–
COc1ncnc2c1ncn2C/C(Br)=C(\Br)CCl	1.25% (active)	70.2%	3.99% (active)	-73.6% (active)	-82.3% (active)	89.8%	-5.61% (active)	–
Cn1c2c(cc(S(=O)(=O)c3ccccc3)c1=O)CCc1c-2cnn1-c1ccccc1Cl	68%	101%	100%	116%	109%	118%	112%	–
c1ccc2c(c1)oc1cc3c(cc12)nnc1cccn13	85.4%	97.9%	105%	108%	100%	–	99.8%	–
COC(=O)c1c2c(c(C)[n+]([O-])c1C)C(=O)C=C(NCc1ccc(Cl)cc1)C2=O	-33.8% (active)	-23.8% (active)	-96.1% (active)	-17.3% (active)	-19.9% (active)	–	-4.32% (active)	-63.2% (active)
COc1nc2c(cc1S(=O)(=O)c1ccccc1)CCc1c-2cnn1-c1ccccc1	40.4%	78.7%	69.3%	89.9%	72.4%	98.1%	100%	–
CCOc1ccc(/C=N\N2CCCCCC2)cc1OCC	99.1%	96.2%	53.2%	114%	99.5%	–	103%	96%
O=C(NCc1cccnc1)c1ccc([N+](=O)[O-])o1	57%	4.28% (active)	-19.9% (active)	-65.3% (active)	-4.08% (active)	-97.6% (active)	0.0106% (active)	–
CCN1CCN(c2nc3ccccc3c3c(=O)c4cc(F)ccc4sc23)CC1	65.1%	85.7%	10.2%	37.2%	54.8%	64.9%	48.5%	–
CCOC(=O)c1c(Cl)c2c(n1Cc1cc(OC)cc(OC)c1)-c1oncc1CCC2	51.7%	69.9%	-53% (active)	16.8%	23.9%	55%	29.6%	–
COc1cc2oc(-c3ccc(O)cc3)cc(=O)c2c(O)c1I	93.1%	96.2%	101%	109%	104%	105%	96.5%	–
C[C@H]1C(=O)C23CCC1C[C@@]21O[C@@H]2C(C)(C)C=CC(=O)C23COC1=O	98.4%	106%	107%	108%	96.5%	–	113%	99.5%
CC(C)(C)[Si](C)(C)OC1[C@@H](COC(N)=O)O[C@@H](n2cnc3c(N)ncnc32)[C@H]1O[Si](C)(C)C(C)(C)C (stereo partly specified)	84.4%	106%	74.6%	100%	90.1%	107%	76%	–
O=C(Nc1ccccc1)Oc1cccc2cccnc12	31.5%	102%	97%	48.2%	1.27% (active)	–	108%	–
Cc1nc(-c2ccccc2)cc2c(O)c(C(=O)N/N=C/Cc3ccccc3)[nH]c(=O)c12	104%	105%	118%	107%	101%	95.4%	115%	–
CN([N-]C(=O)CC(=O)[N-]N(C)C(=S)c1ccccc1)C(=S)c1ccccc1.[Cu+2]	-52.7% (active)	-73% (active)	-83.9% (active)	-67.4% (active)	-12.4% (active)	-94.2% (active)	-74.8% (active)	–
Cc1nc(NN)c([N+](=O)[O-])c(NN)n1	103%	107%	104%	104%	99.2%	–	104%	98.7%
COC(=O)C1C2CC3c4[nH]c5cc(OC)ccc5c4CCN3CC2CC(OC2CCCCO2)C1OC (stereo unspecified)	108%	97.2%	101%	100%	103%	–	105%	95.8%

Compound	growth (T-47D breast)	growth (BT-549 breast)	growth (MDA-MB-435 melanoma)	growth (SW-620 colon)	growth (HCT-116 colon)	growth (HCC-2998 colon)	growth (KM12 colon)	growth (MCF7 breast)
O=C(N/N=C/c1ccc(F)cc1)c1[nH]c2ccc(I)cc2c1-c1ccccc1	48.4%	20.1%	-24% (active)	33.3%	14.8%	–	5.42% (active)	14.3%
CC1(C)N=C(N)N=C(N)N1c1cccc(OCCOc2cccc([N+](=O)[O-])c2)c1	83.1%	37.8%	17.8%	48.6%	10.9%	47.6%	22.2%	–
O=C1c2c(c3c4cc(Br)ccc4[nH]c3c3ccc4ccccc4c23)C(=O)N1O	69.3%	93.4%	94.6%	68.8%	83.6%	95.1%	87.5%	–
COc1ccc(-c2csc3c2-n2cccc2C3=O)cc1O	79.6%	-26.2% (active)	-57.1% (active)	20.2%	-9.12% (active)	–	-2.75% (active)	5.97% (active)
COc1ccc(C(=O)C2=CC(=O)C(=O)C2)cc1OC	99.7%	93.8%	106%	107%	103%	108%	106%	–
Brc1ccccc1Nc1ccc2nnc(-c3ccncc3)n2n1	80.6%	107%	105%	102%	94.9%	–	94.1%	84.9%
Oc1ccc(Cl)cc1CNc1nc2ccccc2[nH]1	96%	58.4%	-67.3% (active)	-48.6% (active)	12.3%	59.3%	13.2%	–
COc1cccc2c(=O)c3c(sc12)c(NCCN(C)C)nc1ccccc13	61.3%	61.3%	-87.1% (active)	-69.5% (active)	11%	12.2%	-76.7% (active)	–
FC(F)(F)Oc1ccc2c(c1)C[C@H]1C[C@@H](c3ccoc3)N2O1	94.8%	112%	88.8%	110%	107%	–	103%	–
O=C(COc1ccc(/C=C2\CSc3ccccc3C2=O)cc1)c1ccc(Cl)cc1	94.8%	110%	95.6%	115%	94.1%	–	106%	114%
COc1cc(C2CC(=O)Nc3c2ccc2ccccc32)cc(Br)c1OC (stereo unspecified)	51.2%	10.9%	-55.5% (active)	20%	11.2%	–	16.2%	9.65% (active)
O=S(=O)(/N=C1C=C/C(=N\S(=O)(=O)c2ccccc2)c2ccccc2\1)c1ccccc1	93.1%	104%	0.648% (active)	112%	94.5%	–	101%	84.1%
Cc1c(C)n(CC(O)CNC2CCCCC2C)c2ccccc12 (stereo unspecified)	-10.5% (active)	-94.3% (active)	-67.9% (active)	-77% (active)	-81.9% (active)	–	-77.9% (active)	–
Clc1ccc2c(c1)C[C@H]1C[C@@H](c3cccs3)N2O1	97.1%	105%	95.9%	99.1%	105%	99.8%	104%	–
Cc1ccc2c(c1)c(Sc1ccc(C(=O)NO)cc1)c1n2CN(C)CC1	23.4%	54.3%	18.9%	7.66% (active)	-11.2% (active)	14.9%	27.7%	–
COC(=O)/C=C1/CCC2C3CCC4=CC(=O)C(Br)CC4(C)C3C(=O)CC12C (stereo unspecified)	54.8%	95.9%	76.3%	69.2%	47.9%	62.1%	81.1%	–
O=C1CC(c2ccsc2)c2snc(-c3ccc(Cl)cc3)c2N1 (stereo unspecified)	30.6%	32.8%	-20.9% (active)	33.4%	21.5%	–	27.6%	7.59% (active)
